Anesthetic bind: qHTS Assay for Identification of Novel General Anesthetics. Potency, µM (doses to about 77.5 µM), for inactives: top-dose activity change, negative = displacement, actives largely listed as inhibitors. 0.074% of 350,000 active. apoferritin/1-aminoanthracene competitive binding, fluorescence. Ferritin light chain (Equus caballus), P02791; also: nearly all actives have a fitted effect of over 20% in size
Target sequence (P02791 2-175 limits assumed): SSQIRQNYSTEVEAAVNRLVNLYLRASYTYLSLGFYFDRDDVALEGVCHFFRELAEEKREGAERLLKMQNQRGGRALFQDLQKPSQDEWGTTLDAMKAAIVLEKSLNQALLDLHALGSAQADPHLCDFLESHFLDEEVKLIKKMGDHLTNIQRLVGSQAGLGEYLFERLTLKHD
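Concentration-response curves derived by four-parameter Hill fitting of normalized fluorescence, where compounds displaced 1-AMA from 10 uM horse apoferritin following a brief 10 min room-temperature incubation; propofol titration acted as positive control.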
IDH1 R132H inh: qHTS for Inhibitors of mutant isocitrate dehydrogenase 1 (IDH1): qHTS. Isocitrate dehydrogenase [NADP] cytoplasmic (Homo sapiens), O75874. IDH1-R132H enzyme, NADPH consumption, diaphorase/resazurin fluorescence. Potency, µM (doses to about 76.6 µM), for the others: at the highest dose activity change, negative = inhibition, most hits filed as inhibitors. 0.093% of 390,000 active; also: nearly all actives have a fitted effect of over 65% in size
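IDH1-R132H (0.5 ug/mL) preincubated 30 min with compound, then NADPH (0.016 mM) and alpha-KG (2 mM) added; 80 min at RT, pH 7.5. Remaining NADPH coupled via diaphorase/resazurin to fluorescence (540/590 nm); concentration-response curves normalized to no-enzyme control.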
TrxR1 inh: qHTS Assay for Inhibitors of Mammalian Selenoprotein Thioredoxin Reductase 1 (TrxR1): qHTS; recombinant rTrxR1, NADPH fluorescence consumption, selenite substrate; Potency, µM (doses to about 114 µM), without a hit: at the top dose activity change, negative = inhibition, actives largely listed as inhibitors; 1% of 390,000 active; AID 588453, 2011; also: nearly all actives have a fitted effect of over 65% in size
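Rat TrxR1 (90 nM in the dispensed reagent) was pre-reduced with 400 uM NADPH for 5 min at room temperature, then incubated with compound for 15 min. After 400 uM selenite was added, NADPH fluorescence (Ex 340/Em 450 nm) was followed for 8 min.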
GALK inhibitor: qHTS Assay for Inhibitors of Human Galactokinase (GALK); P51570; Purified GALK, Kinase-Glo residual ATP luminescence; Potency, µM (doses to about 57.5 µM), for the others: at the top dose activity change, negative = inhibition, usual class: inhibitors; 0.007% of 270,000 active
Target sequence (P51570 whole entry, looked up): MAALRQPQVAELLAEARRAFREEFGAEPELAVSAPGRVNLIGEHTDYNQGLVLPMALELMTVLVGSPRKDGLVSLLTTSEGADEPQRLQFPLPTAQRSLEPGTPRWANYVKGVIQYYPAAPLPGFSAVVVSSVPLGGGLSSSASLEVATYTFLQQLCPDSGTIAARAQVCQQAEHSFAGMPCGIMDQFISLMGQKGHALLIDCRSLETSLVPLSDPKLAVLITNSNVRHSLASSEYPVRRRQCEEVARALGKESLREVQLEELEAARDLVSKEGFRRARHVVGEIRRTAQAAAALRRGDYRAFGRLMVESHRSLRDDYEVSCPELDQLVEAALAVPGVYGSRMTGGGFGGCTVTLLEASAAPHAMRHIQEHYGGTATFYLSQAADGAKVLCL
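The enzyme phosphorylates galactose (100 uM) using ATP (35 uM); inhibition is detected as higher residual ATP, quantified by bioluminescence after 1 h reaction at room temperature, pH 8.0.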
PKM2 act: qHTS Assay for Activators of Human Muscle isoform 2 Pyruvate Kinase | purified PKM2, Kinase-Glo ATP luminescence, activation; response scale: 0% is enzyme alone, no compound | Potency, µM (doses to about 57.5 µM), without a hit: at the highest dose activation, actives largely listed as activators | 0.34% of 260,000 active; also: nearly all actives have a fitted effect of over 55% in size
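Purified hPK-M2 (>95% pure) converted ADP (0.1 mM final) to ATP with 0.5 mM PEP in 50 mM imidazole pH7.2, KCl, MgCl2, Tween 20, BSA; 1 h at room temperature. ATP detected by Kinase-Glo luminescence.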
TrxR1 substrate: qHTS Assay for Substrates of Mammalian Selenoprotein Thioredoxin Reductase 1 (TrxR1): qHTS. Thioredoxin reductase 1, cytoplasmic (Rattus norvegicus), O89049. purified TrxR1 substrate turnover, NADPH consumption readout. Potency, µM (doses to about 114 µM), inactives show top-dose activity change, negative = substrate turnover. 0.01% of 390,000 active. AID 588456, 2011; also: nearly all actives have a fitted effect of over 50% in size
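Rat TrxR1, dispensed at 90 nM, was prereduced with 400 uM NADPH (final) for 5 min at ~22 deg C, then incubated with compound 15 min before 400 uM selenite. A first-read NADPH fluorescence drop versus no-compound background flagged substrates.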
* hit, by the source's call; [ ] = remark or other dose. A selection: hits, their analogues and other compounds. The true share with any hit is near 1.3%. Calls follow the shape of the dose curve; as a rule, active = well fitted curve in the direction sought with a large enough effect; inconclusive = small, poorly fitted or top-dose-only effect, or another doubt; inactive = no such curve, though single readings can be large; an effect the other way counts as inactive or inconclusive. % is scaled to controls: 0 for no effect and ±100 for the full control effect; potency is read from the fitted curve at half-maximal effect.

How did Cc1cccc(NC(=O)/C(=C\c2ccco2)NC(=O)c2cccs2)c1 do in these assays?
Anesthetic bind: -22%; IDH1 R132H inh: -1%; TrxR1 inh: 40µM*; PKM2 act: 10%; TrxR1 substrate: -7%

Results for CCN(/N=C/c1cccs1)c1cc(=O)n(C)c(=O)[nH]1 ?
Anesthetic bind: -14%; IDH1 R132H inh: 7%; TrxR1 inh: -6%[57.1 µM]; GALK inhibitor: 2%; PKM2 act: 22µM*; TrxR1 substrate: -8%[57.1 µM]

How did Cc1nn(C(C)C(=O)N2CCN(c3ccc(Cl)cc3)CC2)c(=O)c2cc3occc3n12 (configuration not stated) do in these assays?
Anesthetic bind: -9%; IDH1 R132H inh: 3%; TrxR1 inh: -4%; TrxR1 substrate: -1%

What do the screens show for `CCN(CC)Cc1cc(O)c(CN(CC)CC)cc1O`?
Anesthetic bind: -8%; IDH1 R132H inh: 13%; TrxR1 inh: 10µM*; GALK inhibitor: 6%; PKM2 act: -16%; TrxR1 substrate: 7%

How did Cc1cc2c(=Cc3ccc(N(C)C)cc3)c3ccccc3n2[n+]1C do in these assays?
IDH1 R132H inh: 3%; TrxR1 inh: -36%; TrxR1 substrate: -20%

What do the screens show for `CCOc1ccc(Nc2oc(-c3ccc(COc4ccc(OC)cc4)o3)nc2C#N)cc1`?
Anesthetic bind: 118%; IDH1 R132H inh: 20%; TrxR1 inh: 13%; TrxR1 substrate: -2%

Results for CCN(CC)S(=O)(=O)c1ccc2c(c1)nc(SCc1nc3ccsc3c(=O)[nH]1)n2CC ?
Anesthetic bind: inconclusive; IDH1 R132H inh: -18%; TrxR1 inh: 2%[57.1 µM]; GALK inhibitor: -2%; PKM2 act: 13µM*; TrxR1 substrate: 12%[57.1 µM]

Results for Cc1ccc(S(=O)(=O)c2nc(-c3cccs3)oc2SC(C)C)cc1 ?
Anesthetic bind: -4%; IDH1 R132H inh: 5%; TrxR1 inh: 17%; TrxR1 substrate: 10%

How did COc1cccc(C(=O)N2c3nc(-c4ccco4)nn3C3(CCCCC3)[C@@H]3CCCC[C@@H]32)c1 do in these assays?
Anesthetic bind: inconclusive; IDH1 R132H inh: 9%; TrxR1 inh: 8.9µM*; TrxR1 substrate: 6%

How did COc1ccccc1Nc1nc(N)nc(CN2CCCCCC2)n1 do in these assays?
Anesthetic bind: -5%; IDH1 R132H inh: -5%; TrxR1 inh: 14µM*; GALK inhibitor: 0%; PKM2 act: -2%; TrxR1 substrate: 7%[57.1 µM]

How did O=C(Cc1ccc(OCCC2CCCCC2)cc1)NO do in these assays?
TrxR1 inh: -14%; TrxR1 substrate: -11%

How did O=c1c(O)c(-c2ccccc2O)oc2cc(O)cc(O)c12 do in these assays?
Anesthetic bind: -7%

How did Cc1cccc(CS(=O)(=O)c2ncc(Cl)c(C(=O)NCc3ccccc3)n2)c1 do in these assays?
Anesthetic bind: inconclusive; IDH1 R132H inh: 4%; TrxR1 inh: 6.3µM*; GALK inhibitor: -6%; TrxR1 substrate: -2%

Results for CCCOC(=O)c1c(-c2ccccc2)c(-c2ccccc2)nn(C)c1=O ?
Anesthetic bind: inconclusive; IDH1 R132H inh: 17%; TrxR1 inh: inconclusive; TrxR1 substrate: -9%

How did O=C(NCc1ccco1)c1cc2c(s1)CSC2 do in these assays?
Anesthetic bind: -18%; IDH1 R132H inh: 3%; TrxR1 inh: 7.9µM*; GALK inhibitor: -5%; PKM2 act: 21%; TrxR1 substrate: 13%

What do the screens show for `O=S(=O)(Nc1ccc(O)c(Sc2nc3ccccc3s2)c1)c1ccc(F)cc1`?
Anesthetic bind: inconclusive; IDH1 R132H inh: inconclusive; TrxR1 inh: 7%; GALK inhibitor: 0%; PKM2 act: 2%; TrxR1 substrate: -3%

How did COc1cccc(OC)c1C(=O)Nn1c(C2CCC2)nc2ccccc2c1=O do in these assays?
Anesthetic bind: -13%; IDH1 R132H inh: 10%; TrxR1 inh: -5%; GALK inhibitor: 0%; PKM2 act: 10%; TrxR1 substrate: 11%[57.1 µM]

Results for CCOC(=O)c1ccc(N2C(=O)c3n[nH]c(-c4cccs4)c3C2c2ccc(CC)cc2)cc1 (configuration not stated) ?
Anesthetic bind: -15%; IDH1 R132H inh: -16%; TrxR1 inh: 17%; TrxR1 substrate: -6%

Results for Cc1ccc(NS(=O)(=O)c2c(C)nc3sccn3c2=O)cc1C ?
Anesthetic bind: -17%; IDH1 R132H inh: 10%; TrxR1 inh: 9%; PKM2 act: 4.5µM*; TrxR1 substrate: 3%

How did CCc1ccc(NC(=O)C2CCN(S(=O)(=O)c3ccc4[nH]c5c(c4c3)CCCCC5)CC2)cc1 do in these assays?
Anesthetic bind: 6%; IDH1 R132H inh: 25%; TrxR1 inh: 22%[57.1 µM]; TrxR1 substrate: 3%[57.1 µM]

Results for COc1ccc(C(=O)Cn2cc([N+](=O)[O-])nc2C)cc1 ?
Anesthetic bind: 5%; IDH1 R132H inh: 0%; TrxR1 inh: -7%; GALK inhibitor: -4%; TrxR1 substrate: -2%

How did CCc1nnc(NS(=O)(=O)c2ccc(NC(=O)c3ccccc3)cc2)s1 do in these assays?
Anesthetic bind: -3%; IDH1 R132H inh: -10%; TrxR1 inh: 28%; GALK inhibitor: -4%; PKM2 act: -3%; TrxR1 substrate: 2%

Results for CCOc1ccc2c(c1)nc(SCC(=O)c1cccs1)n2C ?
Anesthetic bind: -23%; IDH1 R132H inh: 7%; TrxR1 inh: inconclusive; GALK inhibitor: -3%; PKM2 act: 14%; TrxR1 substrate: 8%

Results for CC(C)(C)OC(=O)NCC12C=CC(O1)C1C(=O)N(Cc3ccccc3)C(=O)C12 (configuration not stated) ?
Anesthetic bind: 2%; IDH1 R132H inh: 9%; TrxR1 inh: inconclusive; GALK inhibitor: 0%; PKM2 act: 21%; TrxR1 substrate: 10%

Results for CCCCC(=O)NC(=S)Nc1cccc(NC(=O)c2ccco2)c1 ?
Anesthetic bind: -24%; IDH1 R132H inh: 2%; TrxR1 inh: 8.9µM*; GALK inhibitor: -1%; PKM2 act: 0%; TrxR1 substrate: 1%

Screening data from PubChem.
